# What was measured:
# Experiment in all cases: DAPPL (digital affinity profiling via proximity ligation, sequencing); 10 mM Tris-HCl pH 7.5, 50 mM NaCl, 1 mM DTT, 4% glycerol, room temperature, 30 min; GST-TFs on glutathione beads, 16-mer random dsDNA library, 0.1% formaldehyde crosslink after washing; high values mean tight binding
# FLI1 = molecular target: T1, FLI1 (Homo sapiens, UniProt Q01543 1-452); settings: protein: recombinant; tags: N-terminal GST; dsDNA, one strand shown
# T1 sequence: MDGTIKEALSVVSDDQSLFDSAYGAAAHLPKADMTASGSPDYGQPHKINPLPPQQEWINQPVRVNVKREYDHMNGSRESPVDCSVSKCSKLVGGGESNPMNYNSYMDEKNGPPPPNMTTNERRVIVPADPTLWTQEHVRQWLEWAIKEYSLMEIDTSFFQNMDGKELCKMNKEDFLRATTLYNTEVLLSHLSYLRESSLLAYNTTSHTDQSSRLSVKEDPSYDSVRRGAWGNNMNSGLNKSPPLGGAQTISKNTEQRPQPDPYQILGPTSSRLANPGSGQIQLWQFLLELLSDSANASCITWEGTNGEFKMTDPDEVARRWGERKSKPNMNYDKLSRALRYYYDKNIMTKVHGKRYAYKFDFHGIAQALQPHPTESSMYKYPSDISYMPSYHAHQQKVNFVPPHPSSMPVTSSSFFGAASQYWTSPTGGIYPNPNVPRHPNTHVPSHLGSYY
# Summary of the method: (§1)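 Human transcription factors were made in yeast as GST fusions, captured on glutathione beads and barcoded with DNA. With a tag-only sample included, the pool was incubated with 200 nmole of a random double-stranded 16-mer DNA library in Tris/NaCl/DTT/glycerol buffer at room temperature for 30 min, then crosslinked with 0.1% formaldehyde after washing, ligated by proximity, amplified and sequenced. For binding signal, each hexamer's read frequency for a factor is divided by its frequency for the tag-only sample.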
# ELK1 = molecular target: T2, ELK1 (Homo sapiens, UniProt P19419 1-428); settings: protein: recombinant; tags: N-terminal GST; dsDNA, one strand shown
# T2 sequence: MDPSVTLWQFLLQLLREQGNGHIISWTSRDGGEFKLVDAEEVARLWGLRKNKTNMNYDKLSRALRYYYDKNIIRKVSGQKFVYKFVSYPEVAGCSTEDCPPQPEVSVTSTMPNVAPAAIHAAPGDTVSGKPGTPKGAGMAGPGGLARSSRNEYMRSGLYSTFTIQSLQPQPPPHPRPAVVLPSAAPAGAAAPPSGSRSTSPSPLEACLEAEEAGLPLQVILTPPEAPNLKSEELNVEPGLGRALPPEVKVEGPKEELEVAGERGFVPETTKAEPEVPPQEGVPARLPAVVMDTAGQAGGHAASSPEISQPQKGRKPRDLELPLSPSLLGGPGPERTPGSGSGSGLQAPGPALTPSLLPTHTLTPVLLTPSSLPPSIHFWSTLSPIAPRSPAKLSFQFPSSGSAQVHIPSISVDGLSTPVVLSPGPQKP
# Summary of the method: as §1
# GABPA = molecular target: T3, GABPA (Homo sapiens, UniProt Q06546 1-454); settings: protein: recombinant; tags: N-terminal GST; dsDNA, one strand shown
# T3 sequence: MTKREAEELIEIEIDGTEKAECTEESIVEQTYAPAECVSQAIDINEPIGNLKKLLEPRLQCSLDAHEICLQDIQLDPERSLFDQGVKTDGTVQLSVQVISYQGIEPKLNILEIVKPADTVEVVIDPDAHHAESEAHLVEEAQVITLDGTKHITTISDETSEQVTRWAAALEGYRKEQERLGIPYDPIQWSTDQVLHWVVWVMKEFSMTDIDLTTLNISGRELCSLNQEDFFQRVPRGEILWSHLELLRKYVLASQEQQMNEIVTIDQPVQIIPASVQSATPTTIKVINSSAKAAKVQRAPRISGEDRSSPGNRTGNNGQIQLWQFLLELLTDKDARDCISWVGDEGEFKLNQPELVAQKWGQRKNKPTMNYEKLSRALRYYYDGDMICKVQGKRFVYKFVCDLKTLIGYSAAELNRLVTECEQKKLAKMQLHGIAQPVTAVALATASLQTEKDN
# Summary of the method: as §1
# ERG = molecular target: T4, ERG (Homo sapiens, UniProt P11308 1-479); settings: protein: recombinant; tags: N-terminal GST; dsDNA, one strand shown
# T4 sequence: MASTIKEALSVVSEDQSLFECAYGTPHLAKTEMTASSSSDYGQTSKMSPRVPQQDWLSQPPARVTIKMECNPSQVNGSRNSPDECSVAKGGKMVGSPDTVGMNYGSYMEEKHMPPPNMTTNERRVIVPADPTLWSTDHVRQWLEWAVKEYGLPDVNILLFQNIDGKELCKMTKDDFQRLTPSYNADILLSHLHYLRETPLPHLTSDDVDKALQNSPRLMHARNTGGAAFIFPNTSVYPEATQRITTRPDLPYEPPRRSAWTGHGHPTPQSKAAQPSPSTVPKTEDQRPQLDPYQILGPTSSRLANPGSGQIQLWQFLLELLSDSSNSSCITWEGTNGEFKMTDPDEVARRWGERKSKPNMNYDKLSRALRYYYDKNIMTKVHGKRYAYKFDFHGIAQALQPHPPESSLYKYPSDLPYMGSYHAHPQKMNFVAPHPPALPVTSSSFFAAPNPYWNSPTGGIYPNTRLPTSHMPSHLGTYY
# Summary of the method: as §1
# ELF1 = ELF1 (Homo sapiens, UniProt P32519 1-619); settings: protein: recombinant; tags: N-terminal GST; dsDNA, one strand shown
# Summary of the method: as §1
# EHF = molecular target: T5, EHF (Homo sapiens, UniProt Q9NZC4 1-300); settings: protein: recombinant; tags: N-terminal GST; dsDNA, one strand shown
# T5 sequence: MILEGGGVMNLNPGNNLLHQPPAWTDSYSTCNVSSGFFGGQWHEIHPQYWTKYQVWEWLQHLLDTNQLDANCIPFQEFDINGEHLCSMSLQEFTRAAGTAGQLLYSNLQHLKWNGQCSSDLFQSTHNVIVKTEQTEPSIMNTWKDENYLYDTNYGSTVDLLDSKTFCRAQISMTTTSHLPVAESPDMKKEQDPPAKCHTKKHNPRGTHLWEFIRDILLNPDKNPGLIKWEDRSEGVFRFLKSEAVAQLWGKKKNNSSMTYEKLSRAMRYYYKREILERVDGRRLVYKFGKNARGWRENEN
# Summary of the method: as §1
# SPI1 = SPI1 (Homo sapiens, UniProt P17947 1-270); settings: protein: recombinant; tags: N-terminal GST; dsDNA, one strand shown
# Summary of the method: as §1
# SPIB = SPIB (Homo sapiens, UniProt Q01892 1-262); settings: protein: recombinant; tags: N-terminal GST; dsDNA, one strand shown
# Summary of the method: as §1
# ELK3 = molecular target: T6, ELK3 (Homo sapiens, UniProt P41970 1-407); settings: protein: recombinant; tags: N-terminal GST; dsDNA, one strand shown
# T6 sequence: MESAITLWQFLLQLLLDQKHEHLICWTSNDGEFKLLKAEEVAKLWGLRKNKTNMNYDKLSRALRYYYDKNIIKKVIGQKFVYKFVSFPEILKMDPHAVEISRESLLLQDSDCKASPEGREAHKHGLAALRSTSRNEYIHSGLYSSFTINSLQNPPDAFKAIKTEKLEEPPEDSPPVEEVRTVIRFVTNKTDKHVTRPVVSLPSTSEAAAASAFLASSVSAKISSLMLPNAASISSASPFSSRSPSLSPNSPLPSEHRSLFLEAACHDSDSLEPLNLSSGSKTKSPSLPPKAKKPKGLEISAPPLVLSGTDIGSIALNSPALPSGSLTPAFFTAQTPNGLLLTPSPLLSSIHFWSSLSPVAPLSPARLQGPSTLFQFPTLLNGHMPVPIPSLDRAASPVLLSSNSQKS
# Summary of the method: as §1
# FEV = molecular target: T7, FEV (Homo sapiens, UniProt Q99581 1-238); settings: protein: recombinant; tags: N-terminal GST; dsDNA, one strand shown
# T7 sequence: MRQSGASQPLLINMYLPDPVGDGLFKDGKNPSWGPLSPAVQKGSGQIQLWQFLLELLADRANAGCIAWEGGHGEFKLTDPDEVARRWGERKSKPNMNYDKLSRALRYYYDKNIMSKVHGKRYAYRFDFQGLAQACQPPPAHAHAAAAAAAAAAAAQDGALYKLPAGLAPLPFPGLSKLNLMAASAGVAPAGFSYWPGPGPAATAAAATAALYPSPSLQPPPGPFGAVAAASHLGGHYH
# Summary of the method: as §1
# ETV5 = ETV5 (Homo sapiens, UniProt P41161 1-510); settings: protein: recombinant; tags: N-terminal GST; dsDNA, one strand shown
# Summary of the method: as §1
# HSF1 = HSF1 (Homo sapiens, UniProt Q00613 1-529); settings: protein: recombinant; tags: N-terminal GST; chain copies: 3; dsDNA, one strand shown
# Summary of the method: as §1
# SPIC = molecular target: T8, SPIC (Homo sapiens, UniProt Q8N5J4 1-248); settings: protein: recombinant; tags: N-terminal GST; dsDNA, one strand shown
# T8 sequence: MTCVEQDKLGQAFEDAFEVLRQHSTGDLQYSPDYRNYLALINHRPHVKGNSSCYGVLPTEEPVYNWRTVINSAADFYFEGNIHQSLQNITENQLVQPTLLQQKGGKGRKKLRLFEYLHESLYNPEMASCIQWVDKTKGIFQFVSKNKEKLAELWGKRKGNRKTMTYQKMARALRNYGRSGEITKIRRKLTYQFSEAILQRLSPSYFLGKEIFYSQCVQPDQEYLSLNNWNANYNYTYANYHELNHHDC
# Summary of the method: as §1
# ELF4 = ELF4 (Homo sapiens, UniProt Q99607 1-663); settings: protein: recombinant; tags: N-terminal GST; dsDNA, one strand shown
# Summary of the method: as §1
# ELK4 = molecular target: T9, ELK4 (Homo sapiens, UniProt P28324-2 1-405); settings: protein: recombinant; tags: N-terminal GST; dsDNA, one strand shown
# T9 sequence: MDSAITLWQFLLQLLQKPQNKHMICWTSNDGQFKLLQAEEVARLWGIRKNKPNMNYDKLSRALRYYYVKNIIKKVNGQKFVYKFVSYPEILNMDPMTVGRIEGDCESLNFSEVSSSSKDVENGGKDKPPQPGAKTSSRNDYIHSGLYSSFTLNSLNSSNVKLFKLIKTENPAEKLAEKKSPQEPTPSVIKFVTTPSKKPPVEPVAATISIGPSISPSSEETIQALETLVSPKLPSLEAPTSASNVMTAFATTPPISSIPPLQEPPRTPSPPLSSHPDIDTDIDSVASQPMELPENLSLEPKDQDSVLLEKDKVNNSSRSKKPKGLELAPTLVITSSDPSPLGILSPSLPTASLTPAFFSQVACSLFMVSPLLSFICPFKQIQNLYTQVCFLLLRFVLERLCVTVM
# Summary of the method: as §1
# ETV2 = molecular target: T10, ETV2 (Homo sapiens, UniProt O00321 1-342); settings: protein: recombinant; tags: N-terminal GST; dsDNA, one strand shown
# T10 sequence: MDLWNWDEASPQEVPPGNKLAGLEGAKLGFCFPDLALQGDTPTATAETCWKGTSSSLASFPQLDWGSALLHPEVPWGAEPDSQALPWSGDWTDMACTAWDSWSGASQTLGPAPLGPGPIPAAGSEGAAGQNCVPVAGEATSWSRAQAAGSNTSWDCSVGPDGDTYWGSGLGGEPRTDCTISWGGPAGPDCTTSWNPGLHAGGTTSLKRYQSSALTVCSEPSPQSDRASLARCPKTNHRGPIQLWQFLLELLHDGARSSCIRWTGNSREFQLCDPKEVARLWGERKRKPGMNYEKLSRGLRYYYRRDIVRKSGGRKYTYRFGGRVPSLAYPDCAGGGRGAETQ
# Summary of the method: as §1
# ELF3 = molecular target: T11, ELF3 (Homo sapiens, UniProt P78545 1-371); settings: protein: recombinant; tags: N-terminal GST; dsDNA, one strand shown
# T11 sequence: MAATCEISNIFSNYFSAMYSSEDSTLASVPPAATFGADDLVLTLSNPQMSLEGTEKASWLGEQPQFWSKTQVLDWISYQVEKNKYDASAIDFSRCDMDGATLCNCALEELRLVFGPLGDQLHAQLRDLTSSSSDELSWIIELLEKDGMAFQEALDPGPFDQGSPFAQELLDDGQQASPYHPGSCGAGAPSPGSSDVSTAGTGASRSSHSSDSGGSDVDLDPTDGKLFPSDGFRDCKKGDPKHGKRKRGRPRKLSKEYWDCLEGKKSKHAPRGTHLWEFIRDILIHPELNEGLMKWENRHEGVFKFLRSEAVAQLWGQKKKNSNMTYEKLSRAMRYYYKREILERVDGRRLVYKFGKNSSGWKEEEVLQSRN
# Summary of the method: as §1
# CRX = CRX (Homo sapiens, UniProt O43186 1-299); settings: protein: recombinant; tags: N-terminal GST; dsDNA, one strand shown
# Summary of the method: as §1
# ETV1 = ETV1 (Homo sapiens, UniProt P50549 1-477); settings: protein: recombinant; tags: N-terminal GST; dsDNA, one strand shown
# Summary of the method: as §1
# Sequence of CRX (O43186 whole entry): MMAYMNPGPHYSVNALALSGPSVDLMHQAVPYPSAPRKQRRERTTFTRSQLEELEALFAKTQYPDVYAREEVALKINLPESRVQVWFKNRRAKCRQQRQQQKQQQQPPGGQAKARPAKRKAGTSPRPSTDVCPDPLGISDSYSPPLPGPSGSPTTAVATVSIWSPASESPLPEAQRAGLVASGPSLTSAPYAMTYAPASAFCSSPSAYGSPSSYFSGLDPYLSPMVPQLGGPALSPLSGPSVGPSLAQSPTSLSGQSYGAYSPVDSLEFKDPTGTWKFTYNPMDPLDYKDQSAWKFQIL
# Sequence of ELF4 (Q99607 whole entry): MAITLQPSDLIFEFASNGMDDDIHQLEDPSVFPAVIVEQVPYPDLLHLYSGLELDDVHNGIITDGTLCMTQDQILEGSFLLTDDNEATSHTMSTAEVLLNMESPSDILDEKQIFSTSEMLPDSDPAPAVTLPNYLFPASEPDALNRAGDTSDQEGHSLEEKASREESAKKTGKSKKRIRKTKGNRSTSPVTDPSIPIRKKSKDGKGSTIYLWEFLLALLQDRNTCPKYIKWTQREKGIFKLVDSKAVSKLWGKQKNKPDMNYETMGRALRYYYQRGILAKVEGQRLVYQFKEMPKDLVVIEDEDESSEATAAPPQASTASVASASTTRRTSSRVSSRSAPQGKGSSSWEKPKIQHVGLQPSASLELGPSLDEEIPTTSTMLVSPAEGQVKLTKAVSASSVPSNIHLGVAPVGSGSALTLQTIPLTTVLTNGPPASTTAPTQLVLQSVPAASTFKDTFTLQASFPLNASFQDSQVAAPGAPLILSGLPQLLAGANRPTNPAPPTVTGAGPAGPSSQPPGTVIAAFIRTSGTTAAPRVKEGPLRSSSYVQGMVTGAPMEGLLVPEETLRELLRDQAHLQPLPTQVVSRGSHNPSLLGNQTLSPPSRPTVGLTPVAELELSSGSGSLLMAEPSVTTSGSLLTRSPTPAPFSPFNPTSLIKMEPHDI
# Sequence of ETV1 (P50549 whole entry): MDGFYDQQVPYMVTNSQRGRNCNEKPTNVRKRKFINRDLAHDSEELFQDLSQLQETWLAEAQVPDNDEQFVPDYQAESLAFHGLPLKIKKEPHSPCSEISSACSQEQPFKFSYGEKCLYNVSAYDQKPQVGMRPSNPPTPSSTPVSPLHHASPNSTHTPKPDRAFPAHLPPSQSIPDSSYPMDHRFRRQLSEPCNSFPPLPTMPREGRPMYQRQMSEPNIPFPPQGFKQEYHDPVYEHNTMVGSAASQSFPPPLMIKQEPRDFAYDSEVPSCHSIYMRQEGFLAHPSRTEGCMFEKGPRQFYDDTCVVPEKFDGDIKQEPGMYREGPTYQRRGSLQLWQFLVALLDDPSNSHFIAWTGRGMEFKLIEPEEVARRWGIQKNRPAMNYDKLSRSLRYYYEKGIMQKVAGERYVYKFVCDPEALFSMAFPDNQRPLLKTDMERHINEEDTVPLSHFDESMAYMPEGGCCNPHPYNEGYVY
# Sequence of ETV5 (P41161 whole entry): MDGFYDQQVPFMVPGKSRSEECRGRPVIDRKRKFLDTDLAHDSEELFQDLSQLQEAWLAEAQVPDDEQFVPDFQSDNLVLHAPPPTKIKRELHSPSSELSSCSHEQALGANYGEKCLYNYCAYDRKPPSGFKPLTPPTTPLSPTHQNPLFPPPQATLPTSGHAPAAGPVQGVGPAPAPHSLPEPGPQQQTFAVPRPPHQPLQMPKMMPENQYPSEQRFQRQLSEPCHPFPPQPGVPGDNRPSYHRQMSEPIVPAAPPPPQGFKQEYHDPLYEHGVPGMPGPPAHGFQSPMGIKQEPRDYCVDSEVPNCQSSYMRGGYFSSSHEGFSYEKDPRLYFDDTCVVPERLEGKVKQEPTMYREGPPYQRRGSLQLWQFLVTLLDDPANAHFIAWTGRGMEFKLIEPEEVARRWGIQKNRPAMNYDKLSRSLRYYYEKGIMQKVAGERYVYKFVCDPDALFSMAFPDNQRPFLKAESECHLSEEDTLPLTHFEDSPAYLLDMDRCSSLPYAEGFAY
# Sequence of ELF1 (P32519 whole entry): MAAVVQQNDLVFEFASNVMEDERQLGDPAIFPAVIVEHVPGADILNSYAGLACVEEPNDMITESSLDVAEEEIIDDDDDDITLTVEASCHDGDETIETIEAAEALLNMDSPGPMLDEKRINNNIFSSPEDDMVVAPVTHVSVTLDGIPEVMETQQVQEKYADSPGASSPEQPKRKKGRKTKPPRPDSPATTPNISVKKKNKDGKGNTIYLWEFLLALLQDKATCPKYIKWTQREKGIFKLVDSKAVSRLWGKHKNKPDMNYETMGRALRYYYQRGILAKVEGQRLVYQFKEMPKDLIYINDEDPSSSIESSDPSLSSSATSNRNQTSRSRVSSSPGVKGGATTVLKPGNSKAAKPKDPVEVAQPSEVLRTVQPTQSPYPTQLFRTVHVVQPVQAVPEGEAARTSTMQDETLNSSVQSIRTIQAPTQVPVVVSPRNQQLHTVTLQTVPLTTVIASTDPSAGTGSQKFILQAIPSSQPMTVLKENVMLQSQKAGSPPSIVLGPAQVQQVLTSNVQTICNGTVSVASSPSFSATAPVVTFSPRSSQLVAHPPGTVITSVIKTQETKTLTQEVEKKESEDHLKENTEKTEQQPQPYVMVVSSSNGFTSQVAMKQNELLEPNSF
# Sequence of HSF1 (Q00613 whole entry): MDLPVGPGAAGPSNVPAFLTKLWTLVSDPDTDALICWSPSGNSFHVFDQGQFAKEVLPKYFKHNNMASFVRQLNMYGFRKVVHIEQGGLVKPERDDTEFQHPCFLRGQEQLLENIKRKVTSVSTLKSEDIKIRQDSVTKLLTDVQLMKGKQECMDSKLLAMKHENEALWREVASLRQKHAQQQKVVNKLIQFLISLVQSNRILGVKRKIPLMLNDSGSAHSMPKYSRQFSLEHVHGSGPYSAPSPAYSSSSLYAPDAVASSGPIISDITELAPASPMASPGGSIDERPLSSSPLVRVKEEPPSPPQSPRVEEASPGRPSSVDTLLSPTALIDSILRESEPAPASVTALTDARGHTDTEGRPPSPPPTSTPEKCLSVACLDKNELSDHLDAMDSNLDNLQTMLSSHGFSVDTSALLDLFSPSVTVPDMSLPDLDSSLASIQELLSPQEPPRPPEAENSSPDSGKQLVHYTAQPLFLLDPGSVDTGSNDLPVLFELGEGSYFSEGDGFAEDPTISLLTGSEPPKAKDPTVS
# Sequence of SPIB (Q01892 whole entry): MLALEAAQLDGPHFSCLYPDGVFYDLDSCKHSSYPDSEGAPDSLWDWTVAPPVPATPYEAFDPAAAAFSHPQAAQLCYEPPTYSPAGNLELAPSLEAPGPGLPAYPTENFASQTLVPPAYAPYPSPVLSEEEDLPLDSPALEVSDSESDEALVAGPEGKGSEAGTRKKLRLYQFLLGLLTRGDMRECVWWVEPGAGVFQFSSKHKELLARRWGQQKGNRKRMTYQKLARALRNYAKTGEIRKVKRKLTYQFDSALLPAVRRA
sequence,measurement,setting,value
TCGCTT,binding signal,FLI1,"1.22 fold enrichment (6-mer frequency, TF over GST control)"
same,binding signal,ELK1,"1.3 fold enrichment (6-mer frequency, TF over GST control)"
same,binding signal,GABPA,"1.23 fold enrichment (6-mer frequency, TF over GST control)"
same,binding signal,ERG,"1.18 fold enrichment (6-mer frequency, TF over GST control)"
same,binding signal,ELF1,"1.19 fold enrichment (6-mer frequency, TF over GST control)"
same,binding signal,EHF,"1.2 fold enrichment (6-mer frequency, TF over GST control)"
same,binding signal,SPI1,"1.08 fold enrichment (6-mer frequency, TF over GST control)"
same,binding signal,SPIB,"1.38 fold enrichment (6-mer frequency, TF over GST control)"
same,binding signal,ELK3,"1.18 fold enrichment (6-mer frequency, TF over GST control)"
same,binding signal,FEV,"1.2 fold enrichment (6-mer frequency, TF over GST control)"
same,binding signal,ETV5,"1.38 fold enrichment (6-mer frequency, TF over GST control)"
same,binding signal,HSF1,"1.11 fold enrichment (6-mer frequency, TF over GST control)"
same,binding signal,SPIC,"1.08 fold enrichment (6-mer frequency, TF over GST control)"
same,binding signal,ELF4,"1.24 fold enrichment (6-mer frequency, TF over GST control)"
same,binding signal,ELK4,"1.21 fold enrichment (6-mer frequency, TF over GST control)"
same,binding signal,ETV2,"1.05 fold enrichment (6-mer frequency, TF over GST control)"
same,binding signal,ELF3,"1.18 fold enrichment (6-mer frequency, TF over GST control)"
same,binding signal,CRX,"1.15 fold enrichment (6-mer frequency, TF over GST control)"
same,binding signal,ETV1,"1.24 fold enrichment (6-mer frequency, TF over GST control)"

# From article PMC7862700, “An all-to-all approach to the identification of sequence-specific readers for epigenetic DNA modifications on cytosine”
